{"source": "PubChem BioAssay (NCI)", "key": {"[1]": {"experiment": "NCI Yeast Anticancer Drug Screen. Data for the wt1 strain (AID 149);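 further: 0% = growth of vehicle-treated wt1 cultures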", "conditions": "S. cerevisiae wt1 strain (SPY 50644) growth inhibition, hits give high values", "how_it_was_run": "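Using yeast strain wt1, compound-induced growth inhibition was determined against vehicle-treated cultures.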"}, "[2]": {"experiment": "NCI Yeast Anticancer Drug Screen. Data for the rad50EPP+ strain (AID 151);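 further: 0% = growth of vehicle-treated control cultures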", "conditions": "S. cerevisiae rad50 mutant strain, hits give high values", "how_it_was_run": "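In this screen, rad50EPP+ yeast were exposed to compounds. Growth inhibition was scored against vehicle-treated controls.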"}, "[3]": {"experiment": "NCI Yeast Anticancer Drug Screen. Data for the mgt1 strain (AID 153)", "conditions": "S. cerevisiae mgt1 mutant growth inhibition, hits give high values", "how_it_was_run": "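mgt1 strain exposed; growth vs vehicle control recorded as inhibition.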"}, "[4]": {"experiment": "NCI Yeast Anticancer Drug Screen. Data for the rad50 strain (AID 155);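 further: 0% = growth of vehicle-only cultures of the same strain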", "conditions": "S. cerevisiae rad50 strain growth inhibition, hits give high values", "how_it_was_run": "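Relative growth inhibition (compound vs vehicle) was measured in yeast with a defined repair-gene alteration.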"}, "[5]": {"experiment": "NCI Yeast Anticancer Drug Screen. Data for the mec2-1 strain (AID 157)", "conditions": "S. cerevisiae mec2-1 strain, hits give high values", "how_it_was_run": "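Vehicle-treated cultures served as reference for growth inhibition of compound-exposed mec2-1 yeast.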"}, "[6]": {"experiment": "NCI Yeast Anticancer Drug Screen. Data for the rad14 strain (AID 159);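 further: 0% = growth of vehicle-treated control cultures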", "conditions": "S. cerevisiae rad14 strain growth inhibition, hits give high values", "how_it_was_run": "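Screen for anticancer potential: a yeast strain altered in DNA damage repair is grown with compound, and reduced growth is quantified against vehicle controls.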"}, "[7]": {"experiment": "NCI Yeast Anticancer Drug Screen. Data for the CLN2oe strain (AID 163);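 further: 0% = growth of vehicle-only control cultures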", "conditions": "S. cerevisiae CLN2oe strain, hits give high values", "how_it_was_run": "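Inhibition relative to vehicle-treated yeast is reported. Cells: strain with genetic alteration in cell-cycle control, grown with compound.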"}, "[8]": {"experiment": "NCI Yeast Anticancer Drug Screen. Data for the cln2 rad14 strain (AID 165);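 further: 0% = growth equal to vehicle treated cultures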", "conditions": "S. cerevisiae cln2 rad14 strain, hits give high values", "how_it_was_run": "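Each compound was tested on cln2 rad14 yeast. Inhibition of growth was calculated against vehicle-exposed controls.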"}, "[9]": {"experiment": "NCI Yeast Anticancer Drug Screen. Data for the bub3 strain (AID 167)", "conditions": "S. cerevisiae bub3 mutant strain, hits give high values", "how_it_was_run": "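Screening used yeast with an engineered genetic alteration affecting cell cycle control. Compound-exposed cultures were compared with vehicle cultures, and reduced growth was taken as inhibition.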"}, "[10]": {"experiment": "NCI Yeast Anticancer Drug Screen. Data for the wt2 strain (AID 169);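 further: 0% = growth of vehicle-treated yeast cultures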", "conditions": "S. cerevisiae wt2 strain growth inhibition, hits give high values", "how_it_was_run": "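Inhibition of yeast growth was determined after compound treatment, normalised to controls receiving only vehicle.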"}, "[11]": {"experiment": "NCI Yeast Anticancer Drug Screen. Data for the mlh1 strain (AID 171);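 further: 0% = growth of vehicle-treated control cultures of the same strain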", "conditions": "S. cerevisiae mlh1 strain growth inhibition, hits give high values", "how_it_was_run": "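Vehicle-normalised growth inhibition of a repair- or checkpoint-altered yeast strain following compound treatment.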"}, "[12]": {"experiment": "NCI Yeast Anticancer Drug Screen. Data for the sgs1 strain (AID 173);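 further: 0% = growth of vehicle-only control cultures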", "conditions": "S. cerevisiae sgs1 mutant, hits give high values", "how_it_was_run": "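Screen format: yeast with repair or checkpoint alterations, compound exposure, growth read relative to vehicle.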"}, "[13]": {"experiment": "NCI Yeast Anticancer Drug Screen. Data for the mlh1 rad18 strain (AID 175)", "conditions": "S. cerevisiae mlh1 rad18 strain growth inhibition, hits give high values", "how_it_was_run": "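Vehicle-treated cultures served as the reference for growth inhibition in a yeast strain carrying DNA damage repair alterations exposed to each compound.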"}, "[14]": {"experiment": "NCI Yeast Anticancer Drug Screen. Data for the rad18 strain (AID 177)", "conditions": "S. cerevisiae rad18 mutant growth inhibition, hits give high values", "how_it_was_run": "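Test articles were incubated with altered yeast defective in DNA damage repair. Results are given as inhibition of growth versus vehicle.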"}, "[15]": {"conditions": "at 5.0 µM (retest, dose inferred, filed as 0.5)"}, "[16]": {"conditions": "at 50.0 µM (retest, dose inferred, filed as 5.0)"}}, "note": "This is part of a sample that, as a whole, favours compounds with a hit. Of some 79,000 tested, about 15% had one in any assay. Unmarked numbers belong to inactive results. Calls of active or inactive are those of the source. No stated cut-off is given here; in the data, active means growth inhibition above about 70%; inactive means the rest.", "data": [{"smiles": "O=S(=O)(O)CC[S][Sn]([S]CCS(=O)(=O)O)([c]1ccccc1)[c]1ccccc1", "values": [{"measurement": "growth inhibition", "setting": "[1]; at 1.2 µM", "result": -25, "unit": "%"}, {"measurement": "growth inhibition", "setting": "[1]; at 3.7 µM", "result": 12, "unit": "%"}, {"measurement": "growth inhibition", "setting": "[1]; at 11.0 µM", "result": "80% (active)"}, {"measurement": "growth inhibition", "setting": "[1]; at 33.0 µM", "result": "95% (active)"}, {"measurement": "growth inhibition", "setting": "[1]; at 100.0 µM", "result": "98% (active)"}, {"measurement": "growth inhibition", "setting": "[2]; at 1.2 µM", "result": -20, "unit": "%"}, {"measurement": "growth inhibition", "setting": "[2]; at 3.7 µM", "result": -17, "unit": "%"}, {"measurement": "growth inhibition", "setting": "[2]; at 11.0 µM", "result": -11, "unit": "%"}, {"measurement": "growth inhibition", "setting": "[2]; at 33.0 µM", "result": -7, "unit": "%"}, {"measurement": "growth inhibition", "setting": "[2]; at 100.0 µM", "result": -22, "unit": "%"}, {"measurement": "growth inhibition", "setting": "[3]; at 1.2 µM", "result": -7, "unit": "%"}, {"measurement": "growth inhibition", "setting": "[3]; at 3.7 µM", "result": 45, "unit": "%"}, {"measurement": "growth inhibition", "setting": "[3]; at 11.0 µM", "result": "92% (active)"}, {"measurement": "growth inhibition", "setting": "[3]; at 33.0 µM", "result": "97% (active)"}, {"measurement": "growth inhibition", "setting": "[3]; at 100.0 µM", "result": "98% (active)"}, {"measurement": "growth inhibition", "setting": "[4]; at 1.2 µM", "result": -28, "unit": "%"}, {"measurement": "growth inhibition", "setting": "[4]; at 3.7 µM", "result": 18, "unit": "%"}, {"measurement": "growth inhibition", "setting": "[4]; [15]", "result": 22, "unit": "%"}, {"measurement": "growth inhibition", "setting": "[4]; at 11.0 µM", "result": "90% (active)"}, {"measurement": "growth inhibition", "setting": "[4]; at 33.0 µM", "result": "97% (active)"}, {"measurement": "growth inhibition", "setting": "[4]; [16]", "result": "97% (active)"}, {"measurement": "growth inhibition", "setting": "[4]; at 50.0 µM", "result": "88.5% (active)"}, {"measurement": "growth inhibition", "setting": "[4]; at 100.0 µM", "result": "97% (active)"}, {"measurement": "growth inhibition", "setting": "[5]; at 1.2 µM", "result": -21, "unit": "%"}, {"measurement": "growth inhibition", "setting": "[5]; at 3.7 µM", "result": 11, "unit": "%"}, {"measurement": "growth inhibition", "setting": "[5]; [15]", "result": 20, "unit": "%"}, {"measurement": "growth inhibition", "setting": "[5]; at 11.0 µM", "result": "81% (active)"}, {"measurement": "growth inhibition", "setting": "[5]; at 33.0 µM", "result": "97% (active)"}, {"measurement": "growth inhibition", "setting": "[5]; [16]", "result": "99% (active)"}, {"measurement": "growth inhibition", "setting": "[5]; at 50.0 µM", "result": "89.8% (active)"}, {"measurement": "growth inhibition", "setting": "[5]; at 100.0 µM", "result": "98% (active)"}, {"measurement": "growth inhibition", "setting": "[6]; at 1.2 µM", "result": -6, "unit": "%"}, {"measurement": "growth inhibition", "setting": "[6]; at 3.7 µM", "result": 35, "unit": "%"}, {"measurement": "growth inhibition", "setting": "[6]; at 11.0 µM", "result": "91% (active)"}, {"measurement": "growth inhibition", "setting": "[6]; at 33.0 µM", "result": "97% (active)"}, {"measurement": "growth inhibition", "setting": "[6]; at 100.0 µM", "result": "97% (active)"}, {"measurement": "growth inhibition", "setting": "[7]; at 1.2 µM", "result": 20, "unit": "%"}, {"measurement": "growth inhibition", "setting": "[7]; at 3.7 µM", "result": 20, "unit": "%"}, {"measurement": "growth inhibition", "setting": "[7]; at 11.0 µM", "result": "72% (active)"}, {"measurement": "growth inhibition", "setting": "[7]; at 33.0 µM", "result": "96% (active)"}, {"measurement": "growth inhibition", "setting": "[7]; at 100.0 µM", "result": "98% (active)"}, {"measurement": "growth inhibition", "setting": "[8]; [15]", "result": 6, "unit": "%"}, {"measurement": "growth inhibition", "setting": "[8]; [16]", "result": "91% (active)"}, {"measurement": "growth inhibition", "setting": "[8]; at 50.0 µM", "result": "88.5% (active)"}, {"measurement": "growth inhibition", "setting": "[9]; at 1.2 µM", "result": -31, "unit": "%"}, {"measurement": "growth inhibition", "setting": "[9]; at 3.7 µM", "result": 30, "unit": "%"}, {"measurement": "growth inhibition", "setting": "[9]; [15]", "result": 46, "unit": "%"}, {"measurement": "growth inhibition", "setting": "[9]; at 11.0 µM", "result": "87% (active)"}, {"measurement": "growth inhibition", "setting": "[9]; at 33.0 µM", "result": "96% (active)"}, {"measurement": "growth inhibition", "setting": "[9]; [16]", "result": "96% (active)"}, {"measurement": "growth inhibition", "setting": "[9]; at 50.0 µM", "result": "87.8% (active)"}, {"measurement": "growth inhibition", "setting": "[9]; at 100.0 µM", "result": "97% (active)"}, {"measurement": "growth inhibition", "setting": "[10]; at 1.2 µM", "result": -34, "unit": "%"}, {"measurement": "growth inhibition", "setting": "[10]; at 3.7 µM", "result": 8, "unit": "%"}, {"measurement": "growth inhibition", "setting": "[10]; at 11.0 µM", "result": "89% (active)"}, {"measurement": "growth inhibition", "setting": "[10]; at 33.0 µM", "result": "98% (active)"}, {"measurement": "growth inhibition", "setting": "[10]; at 100.0 µM", "result": "97% (active)"}, {"measurement": "growth inhibition", "setting": "[11]; at 1.2 µM", "result": -35, "unit": "%"}, {"measurement": "growth inhibition", "setting": "[11]; at 3.7 µM", "result": 11, "unit": "%"}, {"measurement": "growth inhibition", "setting": "[11]; at 11.0 µM", "result": "89% (active)"}, {"measurement": "growth inhibition", "setting": "[11]; at 33.0 µM", "result": "95% (active)"}, {"measurement": "growth inhibition", "setting": "[11]; at 100.0 µM", "result": "96% (active)"}, {"measurement": "growth inhibition", "setting": "[12]; at 1.2 µM", "result": -12, "unit": "%"}, {"measurement": "growth inhibition", "setting": "[12]; at 3.7 µM", "result": 32, "unit": "%"}, {"measurement": "growth inhibition", "setting": "[12]; at 11.0 µM", "result": "88% (active)"}, {"measurement": "growth inhibition", "setting": "[12]; at 33.0 µM", "result": "96% (active)"}, {"measurement": "growth inhibition", "setting": "[12]; at 100.0 µM", "result": "97% (active)"}, {"measurement": "growth inhibition", "setting": "[13]; [15]", "result": 43, "unit": "%"}, {"measurement": "growth inhibition", "setting": "[13]; [16]", "result": "99% (active)"}, {"measurement": "growth inhibition", "setting": "[13]; at 50.0 µM", "result": "91.5% (active)"}, {"measurement": "growth inhibition", "setting": "[14]; at 1.2 µM", "result": -2, "unit": "%"}, {"measurement": "growth inhibition", "setting": "[14]; at 3.7 µM", "result": 43, "unit": "%"}, {"measurement": "growth inhibition", "setting": "[14]; at 11.0 µM", "result": "92% (active)"}, {"measurement": "growth inhibition", "setting": "[14]; at 33.0 µM", "result": "96% (active)"}, {"measurement": "growth inhibition", "setting": "[14]; at 100.0 µM", "result": "98% (active)"}]}]}
